Holding throughout (experiment): HT-SELEX; high values mean tight binding
What all share (settings): protein: recombinant; vector His6-GST; dsDNA, one strand shown

One assay concerns the target T1, SALL4 ZFC4 WT (HT-SELEX) (Mus musculus, UniProt Q8BX22 870-940).
T1 sequence: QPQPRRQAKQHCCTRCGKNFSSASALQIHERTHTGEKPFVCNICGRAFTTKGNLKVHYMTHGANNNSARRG
Put shortly:
(§1)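 DNA from a random library (1.5 µg in the first cycle, 200 ng afterwards) was incubated with purified recombinant mouse SALL4 zinc finger cluster 4, residues 870–940 (1 µg), for 10 min at room temperature in 100 µl buffer: 10 mM Tris–HCl pH 7.5, 50 mM NaCl, poly(dI-dC), DTT. Bound complexes were pulled down on Ni2+ beads, washed and PCR-amplified, and the selection was repeated for up to 6 cycles in triplicate. MiSeq reads were scanned for 6-mers, and binding signal is each canonical k-mer's read fraction as fold change over the initial random library.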

The target in assay [1] is T2, SALL4 ZFC4 R900W (HT-SELEX) (Mus musculus, UniProt Q8BX22 870-940, R900W).
T2 sequence: T1 sequence with R31W
A digest of the protocol: as §1

The target in assay [2] is T3, SALL4 ZFC4 G921D (HT-SELEX) (Mus musculus, UniProt Q8BX22 870-940, G921D).
T3 sequence: T1 sequence with G52D
Put shortly:
as §1

Positions count from the first letter of the chain named.

Turning to ATCGTA, the binding signal with SALL4 ZFC4 WT (HT-SELEX) worked out at 1.24 ± 0.0384 fold-change vs cycle 0; in assay [1], 1.28 ± 0.0284 fold-change vs cycle 0; in assay [2], 1.29 ± 0.0379 fold-change vs cycle 0.

Take TCTACA: the results for the binding signal (in the assay with SALL4 ZFC4 WT (HT-SELEX); in assay [1]; in assay [2]) were 1.24 ± 0.0179 fold-change vs cycle 0, 1.33 ± 0.0358 fold-change vs cycle 0 and 1.29 ± 0.0644 fold-change vs cycle 0, respectively.

On to GTGGTA, for which the binding signal in the assay with SALL4 ZFC4 WT (HT-SELEX) stood at 0.757 ± 0.0708 fold-change vs cycle 0; in assay [1], 0.849 ± 0.0366 fold-change vs cycle 0; in assay [2], 0.874 ± 0.0298 fold-change vs cycle 0.

Regarding CCTTGA, the binding signal with SALL4 ZFC4 WT (HT-SELEX) was 0.879 ± 0.0172 fold-change vs cycle 0; in assay [1] it was 1.041 ± 0.00922 fold-change vs cycle 0; in assay [2], 1.05 ± 0.0247 fold-change vs cycle 0.

As to CCTAGG, the binding signal was 0.46 ± 0.0474 fold-change vs cycle 0 with SALL4 ZFC4 WT (HT-SELEX), 0.588 ± 0.0412 fold-change vs cycle 0 in assay [1] and 0.669 ± 0.0278 fold-change vs cycle 0 in assay [2].

For CGGAAC, the binding signal with SALL4 ZFC4 WT (HT-SELEX) is 0.339 ± 0.0284 fold-change vs cycle 0; in assay [1], 0.417 ± 0.0399 fold-change vs cycle 0; in assay [2] it was 0.524 ± 0.0677 fold-change vs cycle 0.

Turning to ATAACA, the binding signal with SALL4 ZFC4 WT (HT-SELEX) was determined as 2.52 ± 0.194 fold-change vs cycle 0; in assay [1] it was 2.06 ± 0.122 fold-change vs cycle 0; in assay [2], 1.83 ± 0.192 fold-change vs cycle 0.

Take ATCGTG: the binding signal was determined as 0.701 ± 0.0455 fold-change vs cycle 0 with SALL4 ZFC4 WT (HT-SELEX), 0.775 ± 0.0256 fold-change vs cycle 0 in assay [1] and 0.876 ± 0.0311 fold-change vs cycle 0 in assay [2].

Turning to GATTAA, the binding signal worked out at 2.07 ± 0.127 fold-change vs cycle 0 in the assay with SALL4 ZFC4 WT (HT-SELEX), 1.99 ± 0.123 fold-change vs cycle 0 in assay [1] and 1.77 ± 0.188 fold-change vs cycle 0 in assay [2].

Take CGTTAG: the binding signal in the assay with SALL4 ZFC4 WT (HT-SELEX) was 0.723 ± 0.0258 fold-change vs cycle 0; in assay [1], 0.82 ± 0.0289 fold-change vs cycle 0; in assay [2], 0.902 ± 0.0446 fold-change vs cycle 0.

With CATGGA, the binding signal with SALL4 ZFC4 WT (HT-SELEX) is 0.865 ± 0.0271 fold-change vs cycle 0; in assay [1], 0.95 ± 0.0312 fold-change vs cycle 0; in assay [2] it was 0.985 ± 0.0405 fold-change vs cycle 0.

On to AAGTCA, for which the binding signal with SALL4 ZFC4 WT (HT-SELEX) came out at 1.3 ± 0.0493 fold-change vs cycle 0; in assay [1], 1.46 ± 0.0531 fold-change vs cycle 0; in assay [2], 1.35 ± 0.0928 fold-change vs cycle 0.

For GTAGAA, the figures for the binding signal (with SALL4 ZFC4 WT (HT-SELEX); in assay [1]; in assay [2]) were 1.21 ± 0.0427 fold-change vs cycle 0, 1.36 ± 0.0162 fold-change vs cycle 0 and 1.27 ± 0.0697 fold-change vs cycle 0, respectively.

As for CGACTA, the binding signal amounted to 0.59 ± 0.0236 fold-change vs cycle 0 with SALL4 ZFC4 WT (HT-SELEX), 0.656 ± 0.0311 fold-change vs cycle 0 in assay [1] and 0.777 ± 0.0234 fold-change vs cycle 0 in assay [2].

Turning to ACATTA, the binding signal is 2.1 ± 0.0777 fold-change vs cycle 0 with SALL4 ZFC4 WT (HT-SELEX), 2.03 ± 0.0851 fold-change vs cycle 0 in assay [1] and 1.81 ± 0.142 fold-change vs cycle 0 in assay [2].

For the sequence GAAAGC, the values for the binding signal (in the assay with SALL4 ZFC4 WT (HT-SELEX); in assay [1]; in assay [2]) were 0.586 ± 0.0266 fold-change vs cycle 0, 0.698 ± 0.0129 fold-change vs cycle 0 and 0.775 ± 0.0469 fold-change vs cycle 0, respectively.

With ATTTGA, the binding signal with SALL4 ZFC4 WT (HT-SELEX) was 1.85 ± 0.0312 fold-change vs cycle 0; in assay [1], 1.79 ± 0.0613 fold-change vs cycle 0; in assay [2] it was 1.65 ± 0.0905 fold-change vs cycle 0.

With GTCACA, the binding signal with SALL4 ZFC4 WT (HT-SELEX) amounted to 0.677 ± 0.0487 fold-change vs cycle 0; in assay [1], 0.804 ± 0.0553 fold-change vs cycle 0; in assay [2], 0.861 ± 0.0406 fold-change vs cycle 0.

For AGATTA, the binding signal came out at 2.21 ± 0.147 fold-change vs cycle 0 with SALL4 ZFC4 WT (HT-SELEX), 2.14 ± 0.14 fold-change vs cycle 0 in assay [1] and 1.86 ± 0.198 fold-change vs cycle 0 in assay [2].

With CCATCA, the binding signal turned out to be 0.823 ± 0.0184 fold-change vs cycle 0 with SALL4 ZFC4 WT (HT-SELEX), 0.957 ± 0.0265 fold-change vs cycle 0 in assay [1] and 0.949 ± 0.0116 fold-change vs cycle 0 in assay [2].

With CACATA, the binding signal with SALL4 ZFC4 WT (HT-SELEX) came out at 1.22 ± 0.0607 fold-change vs cycle 0; in assay [1] it was 1.28 ± 0.0534 fold-change vs cycle 0; in assay [2], 1.25 ± 0.0582 fold-change vs cycle 0.

CTATTC: the binding signal worked out at 1.3 ± 0.0236 fold-change vs cycle 0 with SALL4 ZFC4 WT (HT-SELEX), 1.46 ± 0.0185 fold-change vs cycle 0 in assay [1] and 1.39 ± 0.0918 fold-change vs cycle 0 in assay [2].

For the sequence CGGAAG, the values for the binding signal (with SALL4 ZFC4 WT (HT-SELEX); in assay [1]; in assay [2]) were 0.465 ± 0.0113 fold-change vs cycle 0, 0.58 ± 0.0281 fold-change vs cycle 0 and 0.707 ± 0.0759 fold-change vs cycle 0, respectively.

As for GTTATA, the binding signal was 2.5 ± 0.231 fold-change vs cycle 0 with SALL4 ZFC4 WT (HT-SELEX), 2.05 ± 0.15 fold-change vs cycle 0 in assay [1] and 1.78 ± 0.179 fold-change vs cycle 0 in assay [2].

For CCCTAA, the binding signal with SALL4 ZFC4 WT (HT-SELEX) was determined as 0.849 ± 0.0207 fold-change vs cycle 0; in assay [1], 0.947 ± 0.00994 fold-change vs cycle 0; in assay [2] it was 0.952 ± 0.0492 fold-change vs cycle 0.

Regarding AACTAA, the binding signal with SALL4 ZFC4 WT (HT-SELEX) was determined as 2.02 ± 0.0351 fold-change vs cycle 0; in assay [1] it was 2.07 ± 0.133 fold-change vs cycle 0; in assay [2], 1.82 ± 0.176 fold-change vs cycle 0.

On to CCTCTC, for which the binding signal in the assay with SALL4 ZFC4 WT (HT-SELEX) was 0.497 ± 0.0203 fold-change vs cycle 0; in assay [1], 0.586 ± 0.028 fold-change vs cycle 0; in assay [2] it was 0.687 ± 0.045 fold-change vs cycle 0.

For CTCTCA, the binding signal in the assay with SALL4 ZFC4 WT (HT-SELEX) turned out to be 0.878 ± 0.0209 fold-change vs cycle 0; in assay [1] it was 0.992 ± 0.023 fold-change vs cycle 0; in assay [2] it was 1.04 ± 0.0372 fold-change vs cycle 0.

In the case of CAGTCC, the binding signal with SALL4 ZFC4 WT (HT-SELEX) came to 0.44 ± 0.0267 fold-change vs cycle 0; in assay [1], 0.544 ± 0.0287 fold-change vs cycle 0; in assay [2] it was 0.63 ± 0.0382 fold-change vs cycle 0.

As to CAGTCA, the results for the binding signal (in the assay with SALL4 ZFC4 WT (HT-SELEX); in assay [1]; in assay [2]) were 0.794 ± 0.0288 fold-change vs cycle 0, 0.925 ± 0.0192 fold-change vs cycle 0 and 0.946 ± 0.028 fold-change vs cycle 0, respectively.

As to GTAATA, the binding signal in the assay with SALL4 ZFC4 WT (HT-SELEX) was determined as 2.33 ± 0.177 fold-change vs cycle 0; in assay [1], 2.09 ± 0.144 fold-change vs cycle 0; in assay [2], 1.81 ± 0.189 fold-change vs cycle 0.

CTGGTC: the binding signal with SALL4 ZFC4 WT (HT-SELEX) was determined as 0.403 ± 0.00696 fold-change vs cycle 0; in assay [1] it was 0.499 ± 0.0159 fold-change vs cycle 0; in assay [2], 0.601 ± 0.0523 fold-change vs cycle 0.

Take TCTCCA: the binding signal in the assay with SALL4 ZFC4 WT (HT-SELEX) stood at 0.872 ± 0.044 fold-change vs cycle 0; in assay [1], 0.992 ± 0.0225 fold-change vs cycle 0; in assay [2], 0.99 ± 0.0254 fold-change vs cycle 0.

With GTGCAA, the binding signal in the assay with SALL4 ZFC4 WT (HT-SELEX) was 0.539 ± 0.0349 fold-change vs cycle 0; in assay [1] it was 0.616 ± 0.0276 fold-change vs cycle 0; in assay [2], 0.721 ± 0.0304 fold-change vs cycle 0.

For the sequence GTCCCA, the binding signal with SALL4 ZFC4 WT (HT-SELEX) was 0.392 ± 0.0166 fold-change vs cycle 0; in assay [1] it was 0.464 ± 0.0186 fold-change vs cycle 0; in assay [2], 0.563 ± 0.0717 fold-change vs cycle 0.

For the sequence AAGATC, the values for the binding signal (in the assay with SALL4 ZFC4 WT (HT-SELEX); in assay [1]; in assay [2]) were 1.25 ± 0.0866 fold-change vs cycle 0, 1.42 ± 0.0452 fold-change vs cycle 0 and 1.44 ± 0.0439 fold-change vs cycle 0, respectively.

Turning to AGTTAC, the binding signal turned out to be 1.44 ± 0.0411 fold-change vs cycle 0 with SALL4 ZFC4 WT (HT-SELEX), 1.56 ± 0.0396 fold-change vs cycle 0 in assay [1] and 1.49 ± 0.117 fold-change vs cycle 0 in assay [2].

CATTGA: the binding signal with SALL4 ZFC4 WT (HT-SELEX) came to 1.25 ± 0.0236 fold-change vs cycle 0; in assay [1], 1.39 ± 0.0271 fold-change vs cycle 0; in assay [2] it was 1.35 ± 0.0347 fold-change vs cycle 0.

As for ACATAA, the results for the binding signal (with SALL4 ZFC4 WT (HT-SELEX); in assay [1]; in assay [2]) were 2.21 ± 0.177 fold-change vs cycle 0, 1.96 ± 0.0742 fold-change vs cycle 0 and 1.75 ± 0.158 fold-change vs cycle 0, respectively.

On to ACTTCC, for which the binding signal in the assay with SALL4 ZFC4 WT (HT-SELEX) turned out to be 0.854 ± 0.0494 fold-change vs cycle 0; in assay [1], 1.02 ± 0.0553 fold-change vs cycle 0; in assay [2] it was 1.03 ± 0.0487 fold-change vs cycle 0.

Regarding AAGACA, the figures for the binding signal (with SALL4 ZFC4 WT (HT-SELEX); in assay [1]; in assay [2]) were 1.28 ± 0.0466 fold-change vs cycle 0, 1.42 ± 0.0793 fold-change vs cycle 0 and 1.35 ± 0.0674 fold-change vs cycle 0, respectively.

For AGCCTA, the figures for the binding signal (in the assay with SALL4 ZFC4 WT (HT-SELEX); in assay [1]; in assay [2]) were 0.614 ± 0.0322 fold-change vs cycle 0, 0.728 ± 0.0355 fold-change vs cycle 0 and 0.832 ± 0.0333 fold-change vs cycle 0, respectively.

Values taken from paper PMC9838217, “Structure of SALL4 zinc finger domain reveals link between AT-rich DNA binding and Okihiro syndrome”.
